Screening results as filed in PubChem BioAssay.
In the library only some 12% were active in any assay of this set; here they are far more common.
Gal4-VP16 FLuc – VP16 counterscreen qHTS for inhibitors of ROR gamma transcriptional activity. AID 2546, 2010. Drosophila S2 Gal4-VP16 UAS-luciferase, luminescence, 20 h. hit rate 3.5% among 310,000. Potency, µM (series often up to 53.6 µM), for inactives: at the highest dose activity, negative = inhibition, usual class: inhibitors;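 also: Gal4-VP16 expression switched on by copper sulfate through the metallothionein promoter; nearly all actives have a fitted effect of over 50% in size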
ALDH1A1 block – qHTS Assay for Inhibitors of Aldehyde Dehydrogenase 1 (ALDH1A1). hit rate 7.3% among 220,000. Aldehyde dehydrogenase 1A1 (Homo sapiens), P00352. Purified ALDH1A1, NADH fluorescence, propionaldehyde substrate. Potency, µM (highest dose often 75.3 µM), for inactives: at the top dose activity, negative = inhibition, actives largely listed as inhibitors; active = well fitted inhibition curve with a large enough effect, not every such curve was filed as active; inconclusive = small, poorly fitted or top-dose-only effect, or another doubt; inactive = no such curve, though single readings can be large or run the other way;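 also: plate controls were no enzyme wells and a reference inhibitor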
PLK1 PBD block – qHTS for Inhibitors of PLK1-PDB (polo-like kinase 1 - polo-box domain): Primary Screen; Potency, µM, without a hit: max response, negative = inhibition, actives largely listed as inhibitors; hit rate 2.8% among 360,000; Plk1 PBD binding of FITC phosphopeptide, fluorescence polarization; Serine/threonine-protein kinase PLK1 (Homo sapiens), P53350; also: series mostly up to about 57 µM; nearly all actives have a fitted effect of over 65% in size
RORgamma inh – qHTS for inhibitors of ROR gamma transcriptional activity. Nuclear receptor ROR-gamma (Mus musculus), P51450. Drosophila S2 Gal4-RORgamma UAS-luciferase reporter, 20 h. Potency, µM (top dose mostly 53.6 µM), inactives show top-dose activity change, negative = inhibition, hits mostly inhibitors. hit rate 5.4% among 310,000. AID 2551, 2010; also: nearly all actives have a fitted effect of over 60% in size
Target sequence (P51450 whole entry, looked up, the tested form may be a part): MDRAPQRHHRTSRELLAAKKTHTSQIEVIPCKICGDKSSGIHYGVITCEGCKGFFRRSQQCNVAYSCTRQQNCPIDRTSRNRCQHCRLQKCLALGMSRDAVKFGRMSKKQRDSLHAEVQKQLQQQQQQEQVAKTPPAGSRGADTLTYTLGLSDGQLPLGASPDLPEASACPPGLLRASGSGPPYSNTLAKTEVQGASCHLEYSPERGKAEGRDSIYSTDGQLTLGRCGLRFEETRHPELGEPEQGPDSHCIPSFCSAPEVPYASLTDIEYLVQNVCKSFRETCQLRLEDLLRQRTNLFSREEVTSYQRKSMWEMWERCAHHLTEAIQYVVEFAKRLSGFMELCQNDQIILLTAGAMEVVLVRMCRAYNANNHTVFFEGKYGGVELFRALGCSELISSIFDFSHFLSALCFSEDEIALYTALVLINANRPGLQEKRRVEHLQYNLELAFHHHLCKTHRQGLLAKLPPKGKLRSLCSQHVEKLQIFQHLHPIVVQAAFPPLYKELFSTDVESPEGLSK
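Drosophila Schneider cells stably carrying a metallothionein-driven Gal4 DBD–ROR gamma fusion and a UAS-Photinus luciferase reporter were exposed to compound for 1 hr, then induced with copper sulfate (700 uM final) for 20 hr at ambient temperature before luminescence reading.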
Sfp inh – qHTS Assay for Inhibitors of Bacillus subtilis Sfp phosphopantetheinyl transferase (PPTase); 4'-phosphopantetheinyl transferase ffp (Bacillus subtilis), Q9F4F7; Biochemical Sfp PPTase activity, qHTS; Potency, µM, for inactives: largest response in the series, negative = inhibition, hits mostly inhibitors; hit rate 3.5% among 310,000; AID 1490, 2009;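 also: the enzyme is Sfp with the accession as filed and its product quenches rhodamine fluorescence; 0% = enzyme reaction without inhibitor and -100% = no enzyme wells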
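Compounds were incubated with enzyme (final 15 nM) for 15 min at room temperature before substrate addition started the reaction. Fluorescence at 525 nm excitation, 598 nm emission was recorded immediately and after 30 minutes.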
* = called active by the depositor; ? = inconclusive; . = no result shown; [ ] = dose if it differs, or a comment. Unless noted, calls follow the shape of the dose curve; as a rule, active = well fitted curve in the direction sought with a large enough effect; inconclusive = small, poorly fitted or top-dose-only effect, or another doubt; inactive = no such curve, though single readings can be large; an effect the other way counts as inactive or inconclusive. Unless noted, % is scaled to controls: 0 for no effect and ±100 for the full control effect; potency is read from the fitted curve at half-maximal effect.

SMILES	Gal4-VP16 FLuc	ALDH1A1 block	PLK1 PBD block	RORgamma inh	Sfp inh
Cc1ccc(-n2c(-c3ccc(Br)cc3)n[nH]c2=S)c(C)c1	.	.	-11%	.	.
Cc1cccc2cc(/C=N/NC(=O)c3ccccc3O)c(Cl)nc12	?	-1%	-21%	10µM*	-11%
C#CCN1C(=O)S/C(=C\c2ccc(-c3ccc(C(=O)O)cc3C)o2)C1=O	-11%	.	?	?	-30%
COC(=O)c1cccc(NC(=O)CSc2nnnn2C)c1	-1%	14µM*	1%	0%	21%
Cc1c(Cl)c(C(=O)Nc2nc3ccccc3n2CCN2CCCCC2)nn1C	-24%	5%	.	?	?
CCNc1c([N+](=O)[O-])c(=O)oc2ccccc12	9%	18µM*	-1%	5%	14%
Cc1ccc(-n2[nH]c(C)c(/C=N/c3ccccn3)c2=O)cc1	0%	-8%	0%	-8%	8%
COc1cccc(C(=O)N/N=c2\oc3c(OC)cccc3cc2C(=O)NCc2ccccc2)c1	10%	0.32µM*	0%	29%	-11%
O=C(Cc1ccccc1)Nc1nc2ccccc2[nH]1	16µM*	18µM*	-2%	13µM*	21%
C/C(=N\NC(=O)c1ccccc1)c1cc2cc([N+](=O)[O-])ccc2oc1=O	5µM*	-15%	24µM*	7.9µM*	13%
CC1SC(c2cccc(Cl)c2)NC1=O (centres undefined)	0%	11µM*	24µM*	5%	?
COc1ccc(C(=O)NC(=S)Nc2cccnc2)cc1[N+](=O)[O-]	-11%	22µM*	-12%	?	-2%
Cc1c(N2C(=O)c3ccccc3C2(O)c2ccccc2)c(=O)n(-c2ccccc2)n1C (centres undefined)	-1%	.	-3%	-17%	2%
CCOC(=O)CN(C)C(=O)C1CC(CO[Si](C)(C)C(C)(C)C)=CN1C(=O)OC(C)(C)C (centres undefined)	9%	.	.	16%	0%
Oc1ccc(N=Cc2ccc(OCc3ccccc3)cc2)cc1	?	20µM*	?	-38%	?
Cc1c(C(=O)Nc2ccccc2)cnn1-c1ccccc1	.	.	8%	.	.
Cc1cccc(OCCn2c(NC(=O)c3ccco3)nc3ccccc32)c1	2µM*	11%	-4%	1.4µM*	-5%
O=C1CCCN1CCC1CCN(C2CC(=O)N(Cc3ccc(N4CCCC4=O)cc3)C2=O)CC1 (centres undefined)	?	?	-4%	7.1µM*	9%
COc1ccc(N(C)S(=O)(=O)c2cccc(C(=O)N(C)Cc3ccc(C)o3)c2)cc1	-11%	10µM*	-13%	-9%	-10%
COc1ccc(NC(=S)N(CCN(C)C)C(C)c2ccco2)cc1Cl (centres undefined)	-20%	-4%	24µM*	?	-11%
CCOc1ccc(NC(=S)Nc2ccc(OCc3ccccc3)cc2)cc1	22µM*	4%	1%	?	15%
Cc1ccc2c(c1)C(=O)C(=O)N2CCOc1ccccc1	10%	1.3µM*	-14%	5%	-5%
COC(=O)C1(CO)NC(c2cccs2)C2C(=O)N(c3ccccc3)C(=O)C21 (centres undefined)	-1%	20%	27µM*	-6%	10%
O=[N+]([O-])c1ccccc1C(=Nc1ccccc1)c1c(O)cc(O)cc1O	.	.	-11%	.	.
Cc1ccc(NC(=O)C2C3CCC(O3)C2C(=O)O)cc1Cl (centres undefined)	-10%	.	7%	5%	-15%
COc1ccc(C2C(C#N)C(C#N)N3CCCN23)cc1 (centres undefined)	2%	-1%	-11%	-2%	5%
C=CCN1CCc2c(cc(O)c(O)c2Cl)C(c2cccc(C)c2)C1 (centres undefined)	0%	2%	.	-36%	-24%
CC(C)Oc1ccc(/C=C(/NC(=O)c2ccccc2)C(=O)NCCC(=O)O)cc1	-17%	?	-8%	11µM*	12%
O=C(Nc1nc2ccccc2c(=O)s1)c1ccco1	-4%	.	?	-13%	?
